Measurements as given in PubChem BioAssay (Tox21).
Records with an inconclusive call do not appear. Active and inactive are the calls of the source. Unless noted, calls follow the shape of the dose curve; as a rule, active = well fitted curve in the direction sought with a large enough effect in the repeat runs; inconclusive = weak or mixed curves; inactive = no such curve, though single readings can be large; an effect the other way counts as inactive or inconclusive.

Legend:
[1] = biological target: Thyrotropin receptor (Homo sapiens) (UniProt P16473); experiment: qHTS assay to identify small molecule antagonists of the thyroid stimulating hormone receptor (TSHR) signaling pathway (AID 1259385; calls by dose curve; also: nearly all actives have a fitted effect of over 20% in size)
Procedure, shortened: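 Antagonist mode: compound-treated TSHR-expressing HEK293 cells were stimulated with 1.5 ng/mL TSH (final) in presence of Ro20-1724 for 30 min at RT. HTRF cAMP detection after 1 h; each compound tested at 15 concentrations, triplicate.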

[2] = qHTS assay to identify small molecule agonists of the estrogen receptor alpha (ER-alpha) signaling pathway in the presence of an antagonist - cell viability counter screen (AID 1259386);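 also: series mostly up to about 92 µM; cells exposed to compounds for 22 h at 37 °C before the viability read; nearly all actives have a fitted effect of over 30% in size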
Procedure, shortened: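 ICI-182,780 at 10.0nM final accompanies the compound titration (15 concentrations, 22hr, 37C) on VM7Luc4E2 cells. The CellTiter-Fluor fluorescence readout runs in the same wells as the luciferase assay.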

[3] = biological target: Progesterone receptor (Homo sapiens) (UniProt P06401); experiment: qHTS assay to identify small molecule agonists of the progesterone receptor (PR) signaling pathway (AID 1346784; calls by dose curve; also: nearly all actives have a fitted effect of over 30% in size)
Procedure, shortened: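 Using charcoal-stripped serum (2%) to limit endogenous steroids, PR-UAS-bla HEK 293T cells received compounds for 16 hr at 37C after 6 hr plating; beta-lactamase FRET fluorescence was recorded following 2 hr substrate loading at room temperature.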

[4] = biological target: Progesterone receptor (Homo sapiens) (UniProt P06401); experiment: qHTS assay to identify small molecule antagonists of the progesterone receptor (PR) signaling pathway (AID 1346795; active = well fitted inhibition curve with a large enough effect in the signal ratio in the repeat runs, not every such curve was filed as active; the % refers to the signal ratio)
Procedure, shortened: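 Inhibition of R5020-induced (1 nM final) beta-lactamase reporter signal in PR-UAS-bla HEK293T cells was scored by FRET fluorescence after overnight (16 hr) compound treatment.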

[5] = qHTS assay to identify small molecule antagonists of the progesterone receptor (PR) signaling pathway - cell viability counter screen (AID 1346798); also: series mostly up to about 92 µM; nearly all actives have a fitted effect of over 50% in size
Procedure, shortened: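 ATP content as viability readout: CellTiter-Glo luminescence, 30 min room temperature, in PR-UAS-bla HEK293T cells after 16 hr compound/R5020 treatment at 37C and 5% CO2.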

[6] = qHTS assay to identify small molecule agonists of the progesterone receptor (PR) signaling pathway - cell viability counter screen (AID 1346799; calls by dose curve; also: nearly all actives have a fitted effect of over 45% in size)
Procedure, shortened: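 Cytotoxicity in PR-bla HEK293T cells: 16 h compound, 37C; CellTiter-Glo added post-FRET read; luminescence after 30 min RT.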

[7] = qHTS assay to identify small molecule antagonists of the TGF-beta/Smad signaling pathway - cell viability counter screen (AID 1346824); also: nearly all actives have a fitted effect of over 50% in size
Procedure, shortened: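 Cytotoxicity counter-screen run in the same wells as the beta-lactamase Smad reporter read: CellTiter-Glo luminescence after 30 min at room temperature. HEK 293T SBE-bla cells had 5 hr compound exposure at 37 C with TGF-beta1 (0.25 ng/mL stock).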

[8] = qHTS assay to identify small molecule agonists of the TGF-beta/Smad signaling pathway - cell viability counter screen (AID 1346829); also: top concentration of the series differs between compounds; nearly all actives have a fitted effect of over 45% in size
Procedure, shortened: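 HEK 293T SBE-bla line, 5 hr compound exposure at 37 C, multiplexed CellTiter-Glo viability read by luminescence.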

[9] = qHTS assay to identify small molecule agonists of the TGF-beta/Smad signaling pathway (AID 1346859; active = well fitted activation curve with a large enough effect in the signal ratio in the repeat runs, not every such curve was filed as active; the % refers to the signal ratio; also: series mostly up to about 77 µM)
Procedure, shortened: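 Stable Smad binding element-beta-lactamase HEK 293T cells; 5 hr compound exposure at 37 C under 5% CO2; 2 hr room-temperature substrate step; fluorescence excited at 405 nm, collected at 460 nm and 530 nm.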

[10] = biological target: Thyrotropin-releasing hormone receptor (Homo sapiens) (UniProt P34981); experiment: qHTS assay to identify small molecule antagonists of the thyrotropin-releasing hormone receptor (TRHR) signaling pathway (AID 1346877; active = well fitted inhibition curve with a large enough effect in the repeat runs, not every such curve was filed as active; also: series mostly up to about 51 µM)
Procedure, shortened: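 Screening used HEK293 cells engineered with TRHR, with a brief 5 min room-temperature compound exposure preceding addition of TRH to 1 nM. The read-out was kinetic calcium-dye fluorescence, concentration-response from 15 doses in triplicate.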

[11] = biological target: Thyrotropin-releasing hormone receptor (Homo sapiens) (UniProt P34981); experiment: qHTS assay to identify small molecule agonists of the thyrotropin-releasing hormone receptor (TRHR) signaling pathway (AID 1346891; calls by dose curve;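 also: HEK293 cells expressing TRHR with calcium dye readout; series mostly up to about 58 µM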)
Procedure, shortened: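 In 1536-format, 1500 TRHR-Hek293 cells per well grew 18 h, took up calcium dye for 2 h at 37 °C, received compound, and were read kinetically; 15-point titrations, triplicates.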

[12] = Human pregnane X receptor (PXR) small molecule agonists, qHTS cell viability counter screen (AID 1346977); also: nearly all actives have a fitted effect of over 50% in size
Procedure, shortened: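 Readout is CellTiter-Fluor fluorescence from PXR-Luc HepG2 cells. Plated cells rested 5hr, then were treated with compounds for 24hr at 37C and 5% CO2, with reagent present during the last hour.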

[13] = Caspase-3/7 induction in HepG2 cells by small molecules, qHTS assay (AID 1346978); also: nearly all actives have a fitted effect of over 15% in size
Procedure, shortened: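 Caspase-3/7 induction was measured by Caspase-Glo 3/7 luminescence (30 min, room temperature) after a 17 hr compound exposure of wild-type HepG2 cells seeded at 2,000 per well and pre-incubated 5 hr.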

[14] = Caspase-3/7 induction in CHO-K1 cells by small molecules, qHTS cell viability counter screen (AID 1346979); also: nearly all actives have a fitted effect of over 35% in size
Procedure, shortened: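 To flag cytotoxic compounds, treated CHO-K1 wild-type cells were given CellTiter-Fluor at 16hr and read fluorescently after 1hr at 37C; the caspase-3/7 luminescence was measured in these same wells.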

[15] = Caspase-3/7 induction in CHO-K1 cells by small molecules, qHTS assay (AID 1346980); also: nearly all actives have a fitted effect of over 15% in size
Procedure, shortened: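 Luminescent Caspase-Glo 3/7 read (30min, room temperature) quantified apoptosis induction. Cells were wild-type CHO-K1, treated with compound for 17hr at 37 C and 5% CO2.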

[16] = Caspase-3/7 induction in HepG2 cells by small molecules, qHTS cell viability counter screen (AID 1346981); also: series mostly up to about 92 µM; nearly all actives have a fitted effect of over 30% in size
Procedure, shortened: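 Multiplexed with the caspase-3/7 assay: HepG2 cells, 16 hr compound treatment, CellTiter-Fluor viability detection by fluorescence.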

[17] = biological target: Nuclear receptor subfamily 1 group I member 2 (Homo sapiens) (UniProt O75469); experiment: Human pregnane X receptor (PXR) small molecule agonists, qHTS assay (AID 1346982); also: nearly all actives have a fitted effect of over 35% in size
Procedure, shortened: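 We seeded PXR-Luc HepG2 cells in assay medium containing 5% charcoal-stripped FBS, added compounds 5 hr later, incubated 24 hr, and read luminescence with ONE-Glo reagent.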

[18] = biological target: Nuclear receptor subfamily 1 group I member 2 (Rattus norvegicus) (UniProt Q9R1A7); experiment: Rat pregnane X receptor (rPXR) activation by small molecules, qHTS assay (AID 1346983); conditions: rPXR luciferase reporter cells, One-Glo luminescence, 24 h; stronger effect = higher value; also: nearly all actives have a fitted effect of over 20% in size
Procedure, shortened: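 Luminescent readout (One-Glo luciferase, 30 min room temperature) followed 24 hr compound treatment at 37 C of rPXR cells plated 2,000 per well and preincubated 5hr; qHTS format with compounds delivered in DMSO.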

[19] = biological target: Nuclear receptor subfamily 1 group I member 2 (Homo sapiens) (UniProt O75469); experiment: CYP3A4 induction through human pregnane X receptor (PXR) by small molecules, qHTS assay (AID 1346984); also: nearly all actives have a fitted effect of over 40% in size
Procedure, shortened: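 qHTS, concentration-response format: HepG2 DPX-2 line, PXR/CYP3A4-luc. Exposure 24 h, 37C. Substrate Luciferin-IPA 3uM final, 3 h. Detection One-Glo, 30 min RT.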

[20] = biological target: Nuclear receptor subfamily 1 group I member 2 (Homo sapiens) (UniProt O75469); experiment: Human pregnane X receptor (PXR) activation by small molecules, qHTS assay (AID 1346985); also: nearly all actives have a fitted effect of over 40% in size
Procedure, shortened: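 DPX-2 cells (HepG2 co-transfected with a PXR response element and a CYP3A4-promoter luciferase construct) were seeded at 2,000 per well, rested 5 hr at 37C, then exposed to DMSO-dissolved compounds for 24 hr. Activation was read as luciferase luminescence.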
% is scaled to controls: 0 for no effect and ±100 for the full control effect.

Chain of Nuclear receptor subfamily 1 group I member 2 (Rattus norvegicus) (Q9R1A7 whole entry, looked up): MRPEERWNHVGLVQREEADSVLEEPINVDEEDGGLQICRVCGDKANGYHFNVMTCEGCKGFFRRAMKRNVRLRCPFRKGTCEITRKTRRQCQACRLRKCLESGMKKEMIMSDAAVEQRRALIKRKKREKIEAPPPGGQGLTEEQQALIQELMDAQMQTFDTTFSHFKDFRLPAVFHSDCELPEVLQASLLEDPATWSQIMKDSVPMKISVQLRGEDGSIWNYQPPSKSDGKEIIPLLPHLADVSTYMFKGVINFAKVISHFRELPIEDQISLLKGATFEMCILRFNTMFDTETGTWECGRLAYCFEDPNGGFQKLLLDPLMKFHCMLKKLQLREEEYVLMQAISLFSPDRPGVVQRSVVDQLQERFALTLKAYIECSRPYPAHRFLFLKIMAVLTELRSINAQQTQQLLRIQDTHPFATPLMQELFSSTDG
Chain of Nuclear receptor subfamily 1 group I member 2 (Homo sapiens) (O75469 whole entry, looked up): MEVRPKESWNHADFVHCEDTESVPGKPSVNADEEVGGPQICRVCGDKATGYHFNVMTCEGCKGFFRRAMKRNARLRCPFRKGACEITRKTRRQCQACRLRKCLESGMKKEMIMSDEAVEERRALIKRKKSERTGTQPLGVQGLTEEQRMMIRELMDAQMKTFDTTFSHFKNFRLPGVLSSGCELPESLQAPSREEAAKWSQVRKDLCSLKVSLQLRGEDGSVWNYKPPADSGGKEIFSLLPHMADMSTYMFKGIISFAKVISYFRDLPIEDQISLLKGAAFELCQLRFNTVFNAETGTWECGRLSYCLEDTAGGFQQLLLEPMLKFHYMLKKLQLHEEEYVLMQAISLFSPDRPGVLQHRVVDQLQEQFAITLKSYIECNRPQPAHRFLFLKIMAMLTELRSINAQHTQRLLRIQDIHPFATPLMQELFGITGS
Chain of Thyrotropin-releasing hormone receptor (Homo sapiens) (P34981 whole entry, looked up): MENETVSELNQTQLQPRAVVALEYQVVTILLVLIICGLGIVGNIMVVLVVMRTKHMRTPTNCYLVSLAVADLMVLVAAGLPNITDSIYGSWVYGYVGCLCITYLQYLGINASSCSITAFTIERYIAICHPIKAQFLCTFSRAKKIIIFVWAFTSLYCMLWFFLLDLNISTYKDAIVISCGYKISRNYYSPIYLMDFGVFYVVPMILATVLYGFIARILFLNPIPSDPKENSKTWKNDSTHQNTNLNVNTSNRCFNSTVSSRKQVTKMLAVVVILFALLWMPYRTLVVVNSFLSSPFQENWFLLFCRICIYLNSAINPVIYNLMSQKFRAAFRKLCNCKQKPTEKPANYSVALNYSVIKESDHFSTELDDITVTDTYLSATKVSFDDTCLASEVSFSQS
Chain of Progesterone receptor (Homo sapiens) (P06401 whole entry, looked up): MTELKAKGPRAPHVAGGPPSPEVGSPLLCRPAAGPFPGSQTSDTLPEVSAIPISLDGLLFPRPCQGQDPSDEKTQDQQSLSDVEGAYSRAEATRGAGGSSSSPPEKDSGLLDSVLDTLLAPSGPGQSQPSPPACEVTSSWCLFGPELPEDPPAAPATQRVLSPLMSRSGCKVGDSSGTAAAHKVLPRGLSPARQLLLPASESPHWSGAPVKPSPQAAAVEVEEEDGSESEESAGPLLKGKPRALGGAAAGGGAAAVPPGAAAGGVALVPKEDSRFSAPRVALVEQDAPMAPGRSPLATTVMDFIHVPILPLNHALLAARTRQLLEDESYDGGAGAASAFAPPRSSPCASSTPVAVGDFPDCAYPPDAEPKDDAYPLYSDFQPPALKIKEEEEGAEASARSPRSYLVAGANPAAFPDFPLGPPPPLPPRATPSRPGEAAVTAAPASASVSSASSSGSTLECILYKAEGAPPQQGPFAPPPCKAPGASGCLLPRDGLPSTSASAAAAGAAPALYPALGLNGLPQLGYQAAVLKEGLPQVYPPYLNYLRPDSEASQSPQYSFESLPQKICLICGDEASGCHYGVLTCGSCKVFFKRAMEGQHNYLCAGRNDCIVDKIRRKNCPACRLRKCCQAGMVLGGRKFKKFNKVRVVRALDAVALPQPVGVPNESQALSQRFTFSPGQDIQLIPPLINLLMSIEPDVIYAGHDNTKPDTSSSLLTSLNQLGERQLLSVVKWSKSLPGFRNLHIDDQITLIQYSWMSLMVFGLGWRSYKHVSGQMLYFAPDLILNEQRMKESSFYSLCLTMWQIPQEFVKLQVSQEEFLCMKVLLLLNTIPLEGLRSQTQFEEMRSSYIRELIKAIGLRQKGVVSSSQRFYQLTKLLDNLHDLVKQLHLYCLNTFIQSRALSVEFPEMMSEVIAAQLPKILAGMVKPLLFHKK
Chain of Thyrotropin receptor (Homo sapiens) (P16473 whole entry, looked up): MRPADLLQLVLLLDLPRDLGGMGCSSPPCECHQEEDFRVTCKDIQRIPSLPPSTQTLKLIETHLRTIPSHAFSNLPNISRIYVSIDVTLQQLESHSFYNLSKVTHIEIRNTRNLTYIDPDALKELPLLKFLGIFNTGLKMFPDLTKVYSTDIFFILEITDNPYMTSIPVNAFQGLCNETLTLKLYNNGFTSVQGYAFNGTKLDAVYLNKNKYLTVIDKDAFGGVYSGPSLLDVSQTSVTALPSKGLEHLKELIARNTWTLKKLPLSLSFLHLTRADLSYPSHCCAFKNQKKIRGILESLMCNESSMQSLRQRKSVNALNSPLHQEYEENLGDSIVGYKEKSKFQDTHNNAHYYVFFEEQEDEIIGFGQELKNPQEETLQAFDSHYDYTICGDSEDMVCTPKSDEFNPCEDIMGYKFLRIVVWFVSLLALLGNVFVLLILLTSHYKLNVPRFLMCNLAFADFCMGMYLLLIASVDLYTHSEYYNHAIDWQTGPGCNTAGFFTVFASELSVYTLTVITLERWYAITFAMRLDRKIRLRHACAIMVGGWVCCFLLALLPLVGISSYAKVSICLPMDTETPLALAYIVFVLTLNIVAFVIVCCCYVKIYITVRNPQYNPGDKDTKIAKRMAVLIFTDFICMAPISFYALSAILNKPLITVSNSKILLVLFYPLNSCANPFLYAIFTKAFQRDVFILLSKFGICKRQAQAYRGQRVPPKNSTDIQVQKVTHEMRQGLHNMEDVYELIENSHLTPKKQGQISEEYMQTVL

CC(=O)NCCCCCC(=O)O
inactive: outcome [1] | Potency [2] | Potency [3] | Potency [4] | Potency [5] | Potency [6] | outcome [7] | outcome [8] | outcome [9] | outcome [10] | outcome [11] | Potency [12] | Potency [13] | Potency [14] | outcome [15] | Potency [16] | Potency [17] | max activation [18] 0.55% | Potency [19] | Potency [20]

CC(=O)CCCCn1c(=O)c2c(ncn2C)n(C)c1=O
inactive: outcome [1] | Potency [2] | Potency [3] | Potency [4] | Potency [5] | Potency [6] | outcome [7] | outcome [8] | outcome [9] | outcome [10] | outcome [11] | Potency [12] | Potency [13] | Potency [14] | outcome [15] | Potency [16] | Potency [17] | max activation [18] -1.72% | Potency [19] | Potency [20]

O=C(O)c1cc(Br)c(O)c(Br)c1
inactive: outcome [1] | Potency [2] | Potency [3] | Potency [4] | Potency [5] | Potency [6] | outcome [7] | outcome [8] | outcome [9] | outcome [10] | outcome [11] | Potency [12] | Potency [13] | Potency [14] | outcome [15] | Potency [16] | Potency [17]

CCOC(=O)/C=C/c1ccccc1
inactive: outcome [1] | Potency [2] | Potency [3] | Potency [4] | Potency [5] | Potency [6] | outcome [7] | outcome [8] | outcome [9] | outcome [10] | outcome [11] | Potency [12] | Potency [13] | Potency [14] | outcome [15] | Potency [16] | Potency [17]

CCC(CC)CO
inactive: outcome [1] | Potency [2] | Potency [3] | Potency [4] | Potency [5] | Potency [6] | outcome [7] | outcome [8] | outcome [9] | outcome [10] | outcome [11] | Potency [12] | Potency [13] | Potency [14] | outcome [15] | Potency [16] | Potency [17]

CN(C)c1ccc(C=O)cc1
inactive: outcome [1] | Potency [2] | Potency [3] | Potency [4] | Potency [5] | Potency [6] | outcome [7] | outcome [8] | outcome [9] | outcome [10] | outcome [11] | Potency [12] | Potency [13] | Potency [14] | outcome [15] | Potency [16] | Potency [17]

COc1ccc(Br)c(C)c1
inactive: outcome [1] | Potency [2] | Potency [3] | Potency [4] | Potency [5] | Potency [6] | outcome [7] | outcome [8] | outcome [9] | outcome [10] | outcome [11] | Potency [12] | Potency [13] | Potency [14] | outcome [15] | Potency [17]

Nc1nnc(-c2cccc(Cl)c2Cl)c(N)n1
inactive: outcome [1] | Potency [2] | Potency [3] | Potency [4] | Potency [5] | Potency [6] | outcome [7] | outcome [8] | outcome [9] | outcome [10] | outcome [11] | Potency [12] | Potency [13] | Potency [14] | outcome [15] | Potency [16]

N[C@@H](COP(=O)(O)O)C(=O)O
inactive: activity change, negative = inhibition [1] -0.736% [at 19 µM] | activity change, negative = cytotoxicity [2] 0.187% [at 19 µM] | activation [3] 0.26% [at 19 µM] | activity change, negative = inhibition [4] 6.07% [at 18.9 µM] | activity change, negative = cytotoxicity [5] -0.532% [at 18.9 µM] | activity change, negative = cytotoxicity [6] 13.8% [at 19 µM] | viability change, negative = cytotoxic [7] -0.3% [at 15.8 µM] | activity change, negative = cytotoxicity [8] 0.5% [at 15.8 µM] | activation [9] -0.654% [at 15.8 µM] | activity, negative = inhibition [10] -1.81% [at 10.5 µM] | activation [11] -0.175% [at 11.8 µM] | activity change, negative = cytotoxicity [12] 17.9% [at 19 µM] | caspase activation [13] 0.675% [at 19 µM] | activity change, negative = cytotoxicity [14] 4.45% [at 19 µM] | caspase-3/7 activation [15] 0.116% [at 19 µM] | activity change, negative = cytotoxicity [16] 5.73% [at 19 µM] | activation [17] 9.49% [at 19 µM] | max activation [18] -0.35% | Potency [19] | Potency [20]

CCNC(=O)C1CC(C)CCC1C(C)C (stereo not given)
inactive: outcome [1] | Potency [2] | Potency [3] | Potency [4] | Potency [5] | Potency [6] | outcome [7] | outcome [8] | outcome [9] | outcome [10] | outcome [11] | Potency [12] | Potency [13] | Potency [14] | outcome [15] | Potency [16]

COc1cc(C(=S)N2CCOCC2)cc(OC)c1OC
inactive: outcome [1] | Potency [2] | Potency [3] | Potency [4] | Potency [5] | Potency [6] | outcome [7] | outcome [8] | outcome [9] | outcome [10] | outcome [11] | Potency [12] | Potency [13] | Potency [14] | outcome [15] | Potency [17] | max activation [18] -2.22% | Potency [19] | Potency [20]

CC(C)(C)c1n[nH]c(=S)n(N)c1=O
inactive: outcome [1] | Potency [2] | Potency [3] | Potency [4] | Potency [5] | Potency [6] | outcome [7] | outcome [8] | outcome [9] | outcome [10] | outcome [11] | Potency [12] | Potency [13] | Potency [14] | outcome [15] | Potency [16] | Potency [17]

COCCOCCOCCOCCO
inactive: outcome [1] | Potency [2] | Potency [3] | Potency [4] | Potency [5] | Potency [6] | outcome [7] | outcome [8] | outcome [9] | outcome [10] | outcome [11] | Potency [12] | Potency [13] | Potency [14] | outcome [15] | Potency [16] | Potency [17]

CC(C)CC(=O)O
inactive: outcome [1] | Potency [2] | Potency [3] | Potency [4] | Potency [5] | Potency [6] | outcome [7] | outcome [8] | outcome [9] | outcome [10] | outcome [11] | Potency [12] | Potency [13] | Potency [14] | outcome [15] | Potency [16]
